Assay outcomes deposited in PubChem BioAssay by The Scripps Research Institute Molecular Screening Center.
Only some compounds are listed: those with a hit (about 5.7% of all), similar ones and a draw of the others.
AHR activator – activates the human aryl hydrocarbon receptor; P35869; AHR-responsive luciferase reporter cells, luminescence; activation, % at 5 µM; 2.5% of 320,000 active; in the data active = activation above about 47%
DAX1 inh-1 – inhibitors of human orphan nuclear receptor DAX1 (NR0B1); HEK293 Gal4-DAX1 luciferase reporter, luminescence; inhibition, % at 6.75 µM; 0.99% of 340,000 active; AID 504766;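 active = inhibition above the mean over all tested compounds plus 3 SD, cut at about 4.2% in these data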;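 also: inhibition shows as a rise in luminescence from relieved DAX1 repression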
Target sequence (P51843 207-470 limits assumed): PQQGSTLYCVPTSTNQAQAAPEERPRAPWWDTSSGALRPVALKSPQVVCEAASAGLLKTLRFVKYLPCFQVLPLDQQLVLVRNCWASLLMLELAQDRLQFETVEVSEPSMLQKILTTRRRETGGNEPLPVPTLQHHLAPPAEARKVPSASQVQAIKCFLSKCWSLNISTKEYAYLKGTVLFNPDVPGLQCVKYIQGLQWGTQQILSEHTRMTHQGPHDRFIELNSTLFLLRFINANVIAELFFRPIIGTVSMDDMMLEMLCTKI
ssDAF12 agonist – activators of S. stercoralis DAF-12 nuclear receptor | HEK293 ssDAF-12/GRIP1 lit1-tk-luc reporter, luminescence; % of 3 µM dafachronic acid response | activation, % at 6.8 µM | 1% of 370,000 active;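 active = activation above the mean over all tested compounds plus 3 SD, cut at about 0.9% in these data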
hcDAF-12 act – activators of H. contortus DAF-12 nuclear receptor; activation, % at 6.8 µM; 1.4% of 370,000 active; HEK293 hcDAF-12 lit1-tk-luc reporter, luminescence; 0% DMSO, 100% Δ7-dafachronic acid; AID 652067;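 active = activation above the mean of all tested compounds plus 3 SD, cut at about 5.5% in these data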
DAX1 inh-2 – inhibitors of DAX1 repression of SF-1 activated StAR promoter; HEK293T StAR-luciferase reporter, SF-1/DAX-1 repression relief; inhibition, % at 6.8 µM; 1.1% of 370,000 active; AID 652010;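 active = inhibition above the mean over all tested compounds plus 3 SD, cut at about 3.6% in these data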;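 also: higher inhibition means more luminescence from relief of DAX-1 repression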
hgDAF12 agonist – hgDAF-12 agonism, primary luciferase screen; HEK293 GAL4-hgDAF12 UAS-luciferase reporter, agonist luminescence; normalized to butyrate control; AID 687014; activation, % at 6.8 µM; 1.8% of 370,000 active;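 active = activation above a cutoff set at the mean of all screened compounds plus 3 SD, cut at about 10% in these data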
Large screens that a line does not name were inactive; ! = not active in a repeat.

O=C(NC(=S)Nc1cccc2ncccc12)c1cccs1	none
O=C1CCCN1CC(O)CS(=O)(=O)Cc1ccc(Cl)cc1 (configuration not stated)	none (no result: DAX1 inh-1)
Nc1c(C(=O)Nc2ccc(Cl)c(C(=O)O)c2)sc2nc3c(cc12)CCCC3	none
Brc1ccc(N=NNc2ccccc2)cc1	AHR activator 58
O=C(Nc1ccc(OC(F)(F)F)cc1)c1cnc2n(c1=O)CCS2	AHR activator 66.5
c1ccc2c(c1)OCC(c1csc3ncnc(N4CCCC4)c13)O2 (configuration not stated)	none
COC(=O)C1=C(NC(=O)c2ccc(C)cc2)CCS1	ssDAF12 agonist 1.9
O=S(=O)(c1ccc(Br)cc1)n1c(Cc2ccccc2)nc2ccccc21	none
COc1ccc(OC)c(N/C(N)=N/c2nc(C)cc(C)n2)c1	AHR activator 66
COCCCNC(=O)CNC(=S)N(Cc1ccc(F)cc1)C1CCCCC1	ssDAF12 agonist 1.2
Cc1ccc(F)c([C@H]2[C@@H]3C=CCC[C@@]3(C)C(=O)N2Cc2ccccc2)c1	none
NC(=S)NNC(=O)c1ccccc1Cl	none
Cc1csc(NC(=O)C2CCN(S(=O)(=O)c3cccs3)CC2)n1	none
CCCCC1CCC(C(=O)NCc2ccc3c(c2)OCO3)CC1 (configuration not stated)	none
O=C(Nc1ccccn1)c1cccc(S(=O)(=O)N2CCCc3ccccc32)c1	none
CN(C)c1cccc2c1c(NC(=O)Nc1ccccc1)nn2C	DAX1 inh-1 4.3
Cc1cccc(NC(=O)C(=O)NCc2ccc3c(c2)OCO3)c1C	none
Cc1c(NC(=O)COC(=O)c2ccc[nH]c2=O)c(=O)n(-c2ccccc2)n1C	DAX1 inh-1 5.3
Cc1csc(NC(=O)c2cc3c(C)nn(Cc4ccccc4Cl)c3s2)n1	AHR activator 47
CC(=O)c1c(C)[nH]c(C(=O)Nc2cccc(C)c2C)c1C	AHR activator 54.8
CCOc1ccc(N/C(N)=N/c2nc(C)cc(C)n2)cc1	none
COc1ccc2[nH]c3c(=O)n(CCCN4CCOCC4)cnc3c2c1	DAX1 inh-1 6.2
O=C(Nc1ncc([N+](=O)[O-])s1)c1cccs1	DAX1 inh-2 4.3!
Cc1cc(C)c2c(N)c(C(=O)NN)sc2n1	none
O=C(CSc1nc2ccsc2c(=O)n1CC1CCC(C(=O)O)CC1)c1ccc(F)cc1 (configuration not stated)	hgDAF12 agonist 11
Cc1ccc(S(=O)(=O)N(C)c2ccc(C(=O)O)cc2)cc1	none
CC1(C)CC2CC(C)(CN2C(=O)COC(=O)c2cccnc2Cl)C1 (configuration not stated)	none
O=c1c2[nH]c3ccc(F)cc3c2nc2n1CCCS2	AHR activator 71.5
CN(C)c1cccc2c1c(NC(=O)c1ccc(Cl)cc1)nn2C	DAX1 inh-1 5.7
Cc1ccnc(NC(=O)CCCc2ccccc2)c1	none
Cc1oc2ccc(OC(=O)N3CCOCC3)cc2c1C(=O)OC(C)C	AHR activator 47
COc1ccc(CN(C(=O)CO/N=C/c2ccccc2)c2ccccc2C(=O)O)cc1	none
CN1C(C)(C)CC(NC(=O)c2ccco2)CC1(C)C	none
CCCNC(=O)C1CCN(S(=O)(=O)c2ccc(-c3nn[nH]n3)cc2)CC1	none
Cc1cc(=O)oc2cc(OC(C)C(=O)NCC3CCC(C(=O)O)CC3)ccc12 (configuration not stated)	none
CCCOc1ccc(CN2CCOCC2)cc1OC	DAX1 inh-1 5.3
O=C(CNC(=O)c1ccc(Cl)cc1)OCC(=O)c1ccccc1	none
c1ccc2c(N3CCCCC3)nc(N3CCCCC3)nc2c1	none
Cc1sc2ncnc(NCc3cccnc3)c2c1C	AHR activator 61
O=Cc1ccc2noc(-c3ccc(Cl)cc3)c2c1	hcDAF-12 act 6.5
O=[N+]([O-])c1ccccc1C=CC=NN=Cc1ccccc1O	DAX1 inh-1 5.5 (no result: AHR activator)
Cn1ncc(C#N)c1NC(=O)C1CC(c2ccc(Cl)c(Cl)c2)=NO1 (configuration not stated)	none
c1coc(CNc2c3c(nc4ncnn24)CCCC3)c1	none
COc1ccc(-c2cn3cc(C(=O)NN)ccc3n2)cc1	AHR activator 55, hgDAF12 agonist 12
Cc1cc(S(=O)(=O)NCc2ccccc2)ccc1OCC(=O)NCC1CCCO1 (configuration not stated)	none
CCN(C[C@H]1N[C@@](C)(C(=O)OC)[C@H]2C(=O)N(Cc3ccccc3)C(=O)[C@@H]12)C(=O)C1CCCCC1	none
COc1ccc(Oc2ccc(/C=N/NC(=O)c3cccnc3)cc2[N+](=O)[O-])cc1	DAX1 inh-1 4.6
CN(C)S(=O)(=O)c1cc(NC2CC(=O)N(c3ccc(F)cc3)C2=O)ccc1Cl (configuration not stated)	DAX1 inh-1 10
COc1ccccc1NC(c1cccnc1)c1ccc2cccnc2c1O (configuration not stated)	none
O=C(Cn1nnc2ccccc21)NCc1ccccc1	hgDAF12 agonist 11
O=c1[nH]c(Cc2cccs2)nc2ccccc12	none
COC(=O)CNC(=O)COC(=O)/C=C/c1ccccc1[N+](=O)[O-]	ssDAF12 agonist 2.0
N=C1SC(c2ccccc2)C(=O)N1c1ncc(Cc2ccccc2)s1 (configuration not stated)	hgDAF12 agonist 13
Cc1c(NC(=O)CSc2nc(-c3ccco3)cc(C(F)(F)F)n2)c(=O)n(-c2ccccc2)n1C	none
COc1cc(CN2CCNC(=O)C2CC(=O)N2CCCCO2)cc(OC)c1 (configuration not stated)	none
CCNCCNC(=O)c1c(O)c2cccc3c2n(c1=O)CCC3	AHR activator 60
CCOC(=O)c1nnn(CC(=O)N2N=C(c3ccccc3)CC2c2ccccc2)c1C(=O)OCC (configuration not stated)	DAX1 inh-1 5.1
COc1ccc(-c2ccc(C(=O)Nc3ccc4c(c3)OCO4)c3occc23)c(C)c1	hgDAF12 agonist 13 (no result: AHR activator, DAX1 inh-1)
CCOC(=O)N1CCN(C(=O)C2CCN(S(=O)(=O)c3ccc(Cl)cc3)CC2)CC1	none
O=C(CCNc1cccc(Cl)c1)c1cccs1	ssDAF12 agonist 1.4
Cn1nc(C(=O)Nc2ccc(S(=O)(=O)N3CCCC3)cc2)ccc1=O	none
CC(C)c1ccc(NCCC(=O)c2cccs2)cc1	none
c1ccc(-c2nccc(-c3ccc4c(c3)OCO4)n2)cc1	AHR activator 79
Fc1ccc(-c2nc3ccccn3c2NCc2ccc3c(c2)OCO3)cc1	none
COc1ccc(-c2cc(-c3cc(F)ccc3O)[nH]n2)cc1OC	AHR activator 50
O=C(Nc1ccccc1Cl)N(Cc1nc2ccccc2c(=O)[nH]1)Cc1cccs1	none
Cc1cc(C)nc(/N=C(\N)Nc2ccc3c(c2)OCCO3)n1	AHR activator 72
Cc1ccc2c(c1)N=C(c1ccc(F)cc1)CO2	none
C=CCc1ccc(OC(=O)c2ccccc2)c(OC)c1	none
CCOC(=O)c1c(Nc2ccc(Cl)cc2)sc(/C=C2\C=Nc3ccccc32)c1O	none
COc1ccc(-c2csc(NC(CO)c3nc4ccccc4n3CCCO)n2)cc1 (configuration not stated)	AHR activator 55
C#CCSc1nnc(-c2ccc(O)cc2)o1	hgDAF12 agonist 11
O=C(O)Cc1sc(-c2ccccc2)nc1-c1ccc(Cl)cc1	none (no result: AHR activator)
COc1ccc(NC(=O)c2oc3ccccc3c2NC(=O)C2CC2)c(OC)c1	AHR activator 55
O=C(Nc1ccc2c(c1)OCCO2)c1ccc(Br)o1	hgDAF12 agonist 12
Cc1ccc(C(=O)N/N=C(/CC(=O)c2cccs2)C(F)(F)F)cc1	AHR activator 62
COc1ccc(N(CC(=O)Nc2ccc3c(c2)OCO3)S(=O)(=O)c2ccccc2)c(OC)c1	AHR activator 63
